Screens (PubChem BioAssay)
The full list was thinned out, with hits kept by preference.
KDM5B inh – Primary screen for KDM5B Histone Demethylases FDH-coupled qHTS; KDM5B demethylase, FDH-coupled NADH fluorescence (FDH is formaldehyde dehydrogenase); Potency, µM (top dose mostly 57.7 µM), actives largely listed as inhibitors; 2.6% of 220,000 active; active = well fitted inhibition curve with a large enough effect; also: 0% is about no effect; nearly all actives have a fitted effect of over 70% in size
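Inhibition is measured as reduced NADH fluorescence generation from FDH coupling to formaldehyde release. Truncated KDM5BΔAP at 200 nM final acts on H3K4me3 peptide (12.5 µM in substrate mix) in pH 7.5 HEPES buffer with Tween-20, 30 min, room temperature.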
Numbers without * were called inactive; i = inactive. Potency is read from the fitted curve at half-maximal effect.

SMILES	KDM5B inh
O=C(NCc1ccccc1)[C@H]1CN2CCC1C[C@@H]2Cn1cc(CC2CCCCC2)nn1 (some centres undefined)	i
CC(=O)Nc1ccc(-c2ccc(=O)n3c2[C@@H]2C[C@@H](CN(C(=O)C4CCCCC4)C2)C3)cc1	i
CC(C)N1CC2CCC(C1)N2S(C)(=O)=O	i
O=C1Nc2ccccc2CC12CCCN2Cc1ccccn1 (centres undefined)	i
COc1cccc(N2CC3CCC(C2)N3CC(F)(F)F)n1	100µM*
O=C(CNC12CC3CC(CC(C3)C1)C2)c1ccc(Cl)cc1	i
O=C(c1ccccc1)N1C[C@@H]2C[C@H](C1)c1ccc(-c3cncnc3)c(=O)n1C2	40µM*
COC[C@H]1CCCN1C[C@H]1CN2CC[C@H]1C[C@@H]2CNC(=O)Nc1ccsc1	i
Cc1ccccc1-c1ccc2n(c1=O)C[C@H]1C[C@@H]2CN(C(=O)Nc2ccc(Cl)cc2)C1	32µM*
COc1ccc(NC(=O)N2[C@H]3CC[C@@H]2c2cnc(-c4ccc(F)cc4)nc2C3)cc1OC	i
COc1cc2c(cc1Oc1cccc(N(C)C)c1)NC(=O)C21CCN(C(=O)C2CCC2)CC1	i
O=C(Nc1ccc2n(c1=O)C[C@H]1C[C@@H]2CN(Cc2ccc(F)cc2)C1)c1cccs1	32µM*
CN1C(=O)N(C)C2(CCN(Cc3cn4cc(Cl)ccc4n3)C2)C1=O (centres undefined)	i
COc1cc2c(cc1OCc1ccccc1)N(C(=O)c1ccccc1OC)CC21CCN(C)CC1	i
COc1cc2c(cc1OCCN(C)C)NC(=O)C21CCN(Cc2ccccc2)CC1	i
CN1C(=O)[C@H]2CN(Cc3cccnc3)C[C@H]2C1=O	i
N#Cc1c(N)nc2c(c1-c1ccc(OCc3ccccc3F)cc1)c(=O)nc1sccn12	i
Cc1nc(-c2ccc(C(F)(F)F)cc2)cc([C@H]2CN3CC[C@H]2C[C@@H]3CNS(C)(=O)=O)n1	i
CC(=O)Nc1ccc(-c2ccc(=O)n3c2[C@@H]2C[C@@H](CN(C(=O)CN(C)C)C2)C3)cc1	i
COCC1CN(C(=O)N(C)C)CC12CCNCC2 (centres undefined)	i
Cn1nc2n(c1=O)CCC(NC(=O)c1nn(C)c3ccccc13)CC2 (centres undefined)	18µM*
COc1ccc(C(=O)NC[C@H]2C[C@@H]3CCN2C[C@@H]3c2cc(-c3ccc(N(C)C)cc3)nc(C)n2)cc1	28µM*
COc1ccc(-c2cn(C[C@H]3C[C@@H]4CCN3C[C@@H]4C(=O)N(C)C)nn2)cc1	i
C#C[C@H]1CN2CC[C@H]1C[C@@H]2CNC(=O)c1ccc2ccccc2c1	i
CC(=O)N1CCC2(C1)N=C(c1cccnc1)C(=O)N2 (centres undefined)	35µM*
SMILES	KDM5B inh
COc1cc2c(cc1Oc1ccccc1)NC(=O)C21CCN(c2nccs2)CC1	i
COc1cc2c(cc1OCc1ccccc1)N(C(=O)COc1ccccc1)CC21CCN(C)CC1	i
COc1cc2c(cc1Oc1ccccc1)NC(=O)C21CCN(C(=O)c2ccccc2)CC1	i
O=C(Cc1c[nH]c2ccccc12)N1CCN(CC(=O)N2CCCCCC2)CC1	i
COc1ccccc1-c1cc([C@H]2CN3CC[C@H]2C[C@@H]3CNC(=O)C2CCCCC2)n(C)n1	i
COc1cc2c(cc1OCc1ccccc1)NC(=O)C21CCN(c2ncc(F)cn2)CC1	32µM*
CSc1cccc(NC(=O)NC[C@H]2C[C@@H]3CCN2C[C@@H]3CN2CCN(c3ccccc3)CC2)c1	i
Cn1c(O)c(C=NC2CCN(Cc3ccccc3)CC2)c(=O)[nH]c1=O	i
CC(=O)c1ccc(NC(=O)NC[C@H]2C[C@@H]3CCN2C[C@@H]3CN2CCN(C)CC2)cc1	i
C#C[C@H]1CN2CC[C@H]1C[C@@H]2CNC(=O)Nc1cccc(C(F)(F)F)c1	i
O=C(C1CCCC1)N1CCC(C(=O)O)(c2ccccc2)CC1	i
O=C1CC2CCN(Cc3ccccn3)CC2CCN1 (centres undefined)	i
O=C1CO[C@H]2CN(Cc3ccco3)C[C@H]2N1Cc1cccnc1	i
COc1cncc(N2CC3CCC(C2)N3CC(F)(F)F)c1	i
O=C1Nc2ccccc2C12CCN(Cc1cncs1)CC2	i
C=C(Cl)CN1CCC(N2CCCCC2)CC1	i
O=C(Cc1ccc(F)cc1)N1CCN(C2CCN(CCc3ccccc3)C2=O)CC1 (centres undefined)	i
CCOCCCNC(=O)N1[C@H]2CC[C@@H]1c1cnc(-c3ccc(F)cc3)nc1C2	i
CC(C)c1nccn1C(C)C(=O)N1CCC(C#N)(c2ccccc2)CC1 (centres undefined)	i
CCCNC(=O)N1[C@H]2CC[C@@H]1c1cnc(-c3ccccc3)nc1C2	i
Cc1nc(-c2cccs2)cc([C@H]2CN3CC[C@H]2C[C@@H]3CNC(=O)c2ccc(C(F)(F)F)cc2)n1	i
